Results from PubChem BioAssay (Tox21).
Activity calls are given as the source filed them. Unless noted, calls come from the whole dose curve; as a rule, active = well fitted curve in the direction sought with a large enough effect in the repeat runs; inconclusive = weak or mixed curves; inactive = no such curve, though single readings can be large; an effect the other way counts as inactive or inconclusive.

Experiments:
[1] = qHTS assay to identify small molecule antagonists of the thyroid receptor (TR) signaling pathway - cell viability counter screen (AID 743064); conditions: GH3.TRE-Luc viability, CellTiter-Fluor, 24 h; series mostly up to 70.3 µM; note: potency is the fitted concentration of half-maximal effect; nearly all actives have a fitted effect of over 50% in size
How it was run: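 GH3.TRE-Luc rat pituitary cells carrying a TRE-luciferase reporter were treated with compound plus 1 nM T3 (final) for 23.5 h at 37 °C. Viability was then read in the same wells by CellTiter-Fluor fluorescence after a further 30 min.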

[2] = qHTS assay to identify small molecule antagonists of the thyroid receptor (TR) signaling pathway (AID 743065); conditions: GH3.TRE-Luc, T3-stimulated luciferase inhibition, 23.5 h; series mostly up to 70.3 µM; note: potency is the fitted concentration of half-maximal effect; nearly all actives have a fitted effect of over 55% in size
How it was run: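 GH3.TRE-Luc rat pituitary cells carrying two TR response elements driving luciferase were plated for 4 h, given compound plus 1 nM T3 (final), and incubated 23.5 h at 37 C. ONE-Glo luminescence measured reporter inhibition; CellTiter-Fluor fluorescence tracked cytotoxicity.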

[3] = qHTS assay to identify small molecule antagonists of the estrogen receptor alpha (ER-alpha) signaling pathway - cell viability counter screen (AID 743074; calls by dose curve; note: nearly all actives have a fitted effect of over 45% in size; note: potency is the fitted concentration of half-maximal effect); conditions: ERalpha-bla HEK293 viability, CellTiter-Glo luminescence, 18 h; series mostly up to 69.4 µM
[4] = target: Estrogen receptor (Homo sapiens) (UniProt P03372); experiment: qHTS assay to identify small molecule agonists of the estrogen receptor alpha (ER-alpha) signaling pathway (AID 743075; calls by dose curve); conditions: HEK293 ER-alpha-UAS-bla, beta-lactamase FRET ratio, 18 h; activation: at 70.1 µM (top of the series)
Sequence of Estrogen receptor (Homo sapiens) (P03372 whole entry, looked up): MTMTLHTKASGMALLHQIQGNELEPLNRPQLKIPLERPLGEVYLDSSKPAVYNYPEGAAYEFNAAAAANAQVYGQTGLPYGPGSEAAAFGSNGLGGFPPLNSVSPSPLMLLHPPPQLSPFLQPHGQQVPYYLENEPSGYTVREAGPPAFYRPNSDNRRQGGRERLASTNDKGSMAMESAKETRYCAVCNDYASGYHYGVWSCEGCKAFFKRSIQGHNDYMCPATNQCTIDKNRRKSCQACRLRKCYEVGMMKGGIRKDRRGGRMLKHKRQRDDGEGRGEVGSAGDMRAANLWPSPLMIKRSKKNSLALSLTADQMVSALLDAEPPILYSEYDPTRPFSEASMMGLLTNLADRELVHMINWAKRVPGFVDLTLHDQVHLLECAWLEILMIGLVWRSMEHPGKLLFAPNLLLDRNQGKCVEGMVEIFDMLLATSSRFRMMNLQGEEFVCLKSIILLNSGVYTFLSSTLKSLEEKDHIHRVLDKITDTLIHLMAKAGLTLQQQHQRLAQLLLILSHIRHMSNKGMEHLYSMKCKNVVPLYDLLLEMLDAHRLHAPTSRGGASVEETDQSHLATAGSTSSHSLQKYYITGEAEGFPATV

[5] = qHTS assay to identify small molecule antagonists of the estrogen receptor alpha (ER-alpha) signaling pathway using the BG1 cell line (AID 743080; calls by dose curve;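 note: BG1 cells stimulated with 17beta-estradiol alongside compound; nearly all actives have a fitted effect of over 25% in size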); conditions: BG1Luc4E2 ERE-luciferase antagonist mode, luminescence; series mostly up to 70.3 µM
How it was run: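 BG1-Luc-4E2 cells (endogenous full-length ER-alpha, 4xERE luciferase) hormone-starved 5 days in charcoal-stripped FBS, plated 4,000/well for 24 h, then compound plus 17beta-estradiol for 21.5 h at 37 C; ONE-Glo luminescence read.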

Aromatase (Homo sapiens) = Aromatase (Homo sapiens) (UniProt P11511); experiment: qHTS assay to identify aromatase inhibitors (AID 743083); conditions: MCF-7 aro ERE, testosterone-driven ERE luciferase, 24 h; series mostly up to 70.3 µM; note: nearly all actives have a fitted effect of over 55% in size; note: potency is the fitted concentration of half-maximal effect
Sequence of Aromatase (Homo sapiens) (P11511 whole entry, looked up): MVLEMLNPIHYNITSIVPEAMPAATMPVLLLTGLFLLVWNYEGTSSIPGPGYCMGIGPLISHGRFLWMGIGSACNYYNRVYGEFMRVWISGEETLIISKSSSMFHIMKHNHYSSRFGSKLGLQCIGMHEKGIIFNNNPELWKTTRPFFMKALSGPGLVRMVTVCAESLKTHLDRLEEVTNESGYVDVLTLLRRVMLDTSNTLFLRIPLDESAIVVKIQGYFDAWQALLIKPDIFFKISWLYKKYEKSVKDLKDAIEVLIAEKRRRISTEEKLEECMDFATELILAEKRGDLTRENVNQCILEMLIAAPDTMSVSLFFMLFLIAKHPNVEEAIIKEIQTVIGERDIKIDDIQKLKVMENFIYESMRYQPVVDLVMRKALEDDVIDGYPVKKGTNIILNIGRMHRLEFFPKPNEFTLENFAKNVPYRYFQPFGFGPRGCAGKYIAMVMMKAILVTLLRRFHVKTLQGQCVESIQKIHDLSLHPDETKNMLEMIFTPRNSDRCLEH

[6] = qHTS assay to identify small molecule antagonists of the estrogen receptor alpha (ER-alpha) signaling pathway using the BG1 cell line - cell viability counter screen (AID 743081); conditions: BG1Luc4E2 viability, CellTiter-Fluor, 22 h; series mostly up to 70.3 µM;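 note: compound given together with 17beta-estradiol as the ER stimulus; nearly all actives have a fitted effect of over 45% in size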; note: potency is the fitted concentration of half-maximal effect
[7] = qHTS assay to identify aromatase inhibitors - cell viability counter screen (AID 743084); conditions: MCF-7 aro ERE viability, CellTiter-Fluor, 24 h; series mostly up to 70.3 µM;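 note: cells stimulated with testosterone during compound exposure; potency is the fitted concentration of half-maximal effect; nearly all actives have a fitted effect of over 55% in size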
[8] = target: Aryl hydrocarbon receptor (Homo sapiens) (UniProt P35869); experiment: qHTS assay to identify small molecule that activate the aryl hydrocarbon receptor (AhR) signaling pathway (AID 743085); conditions: HepG2 AhR-luc (HG2L7.5c1), luciferase, 24 h; series mostly up to 70.3 µM; note: nearly all actives have a fitted effect of over 15% in size; note: potency is the fitted concentration of half-maximal effect;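 for activation: HG2L7.5c1 human HepG2 liver cells with stably integrated DRE-driven firefly reporter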
Sequence of Aryl hydrocarbon receptor (Homo sapiens) (P35869 whole entry, looked up): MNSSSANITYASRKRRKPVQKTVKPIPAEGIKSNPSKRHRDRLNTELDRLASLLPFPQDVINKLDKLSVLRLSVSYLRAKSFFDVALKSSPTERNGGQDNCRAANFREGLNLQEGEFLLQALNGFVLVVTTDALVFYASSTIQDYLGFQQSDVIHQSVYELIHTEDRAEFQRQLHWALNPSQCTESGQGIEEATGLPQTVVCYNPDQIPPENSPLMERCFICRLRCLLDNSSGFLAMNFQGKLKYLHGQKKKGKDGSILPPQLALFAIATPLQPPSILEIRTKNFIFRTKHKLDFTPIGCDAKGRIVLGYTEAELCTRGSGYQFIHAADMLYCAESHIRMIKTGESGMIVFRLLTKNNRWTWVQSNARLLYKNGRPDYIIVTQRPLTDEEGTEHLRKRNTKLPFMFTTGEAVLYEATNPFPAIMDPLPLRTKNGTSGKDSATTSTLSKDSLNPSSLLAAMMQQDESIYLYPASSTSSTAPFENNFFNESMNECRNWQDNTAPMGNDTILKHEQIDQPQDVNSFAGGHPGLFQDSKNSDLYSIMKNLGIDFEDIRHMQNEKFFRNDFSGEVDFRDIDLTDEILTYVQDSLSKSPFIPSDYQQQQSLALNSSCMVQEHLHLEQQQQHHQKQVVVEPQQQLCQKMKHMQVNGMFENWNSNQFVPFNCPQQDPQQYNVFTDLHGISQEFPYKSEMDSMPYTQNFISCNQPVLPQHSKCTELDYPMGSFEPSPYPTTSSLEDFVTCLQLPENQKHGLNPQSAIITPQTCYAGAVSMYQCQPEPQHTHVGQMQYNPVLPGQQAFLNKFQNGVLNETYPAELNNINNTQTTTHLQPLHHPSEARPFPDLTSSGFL
How it was run: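 HepG2 cells (HG2L7.5c1) stably carrying a firefly luciferase reporter driven by 20 dioxin responsive elements were exposed to compound for 24 h at 37C after a 5 h settling period; luminescence rise (ONE-Glo) indicated activation.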

[9] = qHTS assay to identify small molecule that activate the aryl hydrocarbon receptor (AhR) signaling pathway - cell viability counter screen (AID 743086); conditions: HepG2-AhR-luc viability, CellTiter-Fluor, 24 h; series mostly up to 70.3 µM; note: potency is the fitted concentration of half-maximal effect; nearly all actives have a fitted effect of over 45% in size
How it was run: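 HepG2-AhR-luc (HG2L7.5c1) cells, 4000/well, were preincubated 5 h at 37C, exposed to compound in qHTS format for 24 hr at 37C, then given CellTiter-Fluor for 30 min; viability was read as fluorescence in the reporter wells.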

[10] = qHTS assay for small molecule agonists of the antioxidant response element (ARE) signaling pathway - cell viability counter screen (AID 743203; calls by dose curve; note: potency is the fitted concentration of half-maximal effect; nearly all actives have a fitted effect of over 55% in size); conditions: ARE-bla HepG2 viability, CellTiter-Glo luminescence, 16 h; series mostly up to 73.3 µM
How it was run: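 HepG2 cells carrying ARE-driven beta-lactamase; 2,000 cells/well; 5 hrs plating; compound pinned from DMSO; 16 hrs 37C/5% CO2; CellTiter-Glo added; 30 min RT; luminescence.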

[11] = qHTS assay for small molecule activators of the heat shock response signaling pathway - cell viability counter screen (AID 743209); conditions: HSE-bla HeLa viability, CellTiter-Glo luminescence, 5 h; series mostly up to 62.6 µM; note: nearly all actives have a fitted effect of over 50% in size; note: potency is the fitted concentration of half-maximal effect
How it was run: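 Luminescence from CellTiter-Glo, added after the beta-lactamase FRET read, gave the viability signal. Cells were HSE-bla HeLa treated with DMSO-dissolved compounds for 5 h at 37 C following overnight plating.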

[12] = qHTS assay to identify small molecule antagonists of the peroxisome proliferator-activated receptor gamma (PPARg) signaling pathway - cell viability counter screen (AID 743194); conditions: PPARg-bla HEK293H viability, CellTiter-Glo luminescence, 17 h, co-treated with 50 nM rosiglitazone; series mostly up to 62.6 µM
How it was run: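 PPARg-UAS-bla HEK293H cells were plated, rested 5 h at 37 C, then treated with compounds plus rosiglitazone (50 nM final) for 17 h at 37 C; viability was then read by CellTiter-Glo luminescence after 30 min at room temperature.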

[13] = target: Estrogen receptor (Homo sapiens) (UniProt P03372); experiment: qHTS assay to identify small molecule antagonists of the estrogen receptor alpha (ER-alpha) signaling pathway (AID 743069; active = well fitted curve in the direction sought with a large enough effect in the signal ratio in the repeat runs, not every such curve was filed as active; inconclusive = weak or mixed curves, or effect the other way; inactive = no such curve, though single readings can be large or run the other way; the % refers to the signal ratio; note: potency is the fitted concentration of half-maximal effect); conditions: HEK293 ER-alpha-UAS-bla, beta-lactamase ratio, antagonist mode; series mostly up to 69.4 µM
How it was run: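 HEK293 cells stably carrying an ER-alpha-UAS-bla beta-lactamase reporter were pre-cultured overnight in 2% charcoal-stripped FBS medium. Test compounds in DMSO were added together with 17beta-estradiol for 18 hr at 37C. Read-out was fluorescence after 2 hr with LiveBLAzer B/G FRET substrate at room temperature.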

[14] = target: Peroxisome proliferator-activated receptor gamma (Homo sapiens) (UniProt P37231); experiment: qHTS assay to identify small molecule agonists of the peroxisome proliferator-activated receptor gamma (PPARg) signaling pathway (AID 743094; active = well fitted activation curve with a large enough effect in the signal ratio in the repeat runs, not every such curve was filed as active; inconclusive = weak or mixed curves, or effect the other way; inactive = no such curve, though single readings can be large or run the other way; the % refers to the signal ratio); conditions: HEK293H PPARg-UAS-bla, beta-lactamase FRET ratio, 17 h; series mostly up to 57 µM
Sequence of Peroxisome proliferator-activated receptor gamma (Homo sapiens) (P37231 whole entry, looked up): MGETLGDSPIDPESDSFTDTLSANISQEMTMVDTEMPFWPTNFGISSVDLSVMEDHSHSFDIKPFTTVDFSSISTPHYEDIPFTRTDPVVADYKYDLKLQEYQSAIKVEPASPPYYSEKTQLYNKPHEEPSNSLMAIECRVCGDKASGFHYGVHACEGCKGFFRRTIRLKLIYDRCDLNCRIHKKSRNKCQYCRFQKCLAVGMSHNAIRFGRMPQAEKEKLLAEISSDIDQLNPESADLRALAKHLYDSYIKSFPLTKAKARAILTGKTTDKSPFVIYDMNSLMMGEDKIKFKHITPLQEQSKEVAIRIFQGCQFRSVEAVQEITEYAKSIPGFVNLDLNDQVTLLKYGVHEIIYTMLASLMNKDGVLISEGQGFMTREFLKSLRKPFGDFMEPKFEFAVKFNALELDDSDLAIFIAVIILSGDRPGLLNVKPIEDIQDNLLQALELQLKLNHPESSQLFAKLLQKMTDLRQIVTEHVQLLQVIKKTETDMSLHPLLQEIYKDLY
How it was run: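 Beta-lactamase FRET fluorescence was the read-out after a 1 h room-temperature substrate step, following 17 h compound treatment at 37C of HEK293H cells expressing a UAS-driven bla reporter responsive to PPARg.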

Compound	Potency [1]	Potency [2]	Potency [3]	Potency [4]	Potency [5]	Potency (Aromatase (Homo sapiens))	Potency [6]	Potency [7]	Potency [8]	Potency [9]	Potency [10]	Potency [11]	Potency [12]	Potency [13]	Potency [14]
Cc1ccc(O)c2ncccc12	6.68 µM (active)	6.68 µM (active)	inactive	inactive	inactive	13.3 µM (active)	–	–	–	–	–	–	–	–	–
CCCCCCCCCCCC(=O)NCCCN(C)C	17.2 µM (active)	17.2 µM (active)	49 µM (active)	–	–	43.3 µM (active)	61.1 µM (active)	54.5 µM (active)	inactive	54.5 µM (active)	43.3 µM (active)	49 µM (active)	–	–	–
NC(=O)N1C(=O)C(C(=O)c2cc(Cl)cs2)c2cc(F)c(Cl)cc21 (stereo unspecified)	61.1 µM (active)	61.1 µM (active)	49 µM (active)	inactive	inactive	–	8.63 µM (active)	–	24.3 µM (active)	12.2 µM (active)	–	inactive	13.8 µM (active)	–	–
O=C(NOCC1CC1)c1ccc(F)c(F)c1Nc1ccc(I)cc1Cl	15 µM (active)	13.3 µM (active)	–	inactive	–	inactive	inactive	–	inactive	–	–	29.8 µM (active)	13.3 µM (active)	3.79 µM [inconclusive] (active)	inactive
CCCCC(CC)CN=C(N)NC(N)=NCCCCCCN=C(N)NC(N)=NCC(CC)CCCC (stereo unspecified)	7.5 µM (active)	6.68 µM (active)	10.7 µM (active)	–	–	18.8 µM (active)	–	26.6 µM (active)	inactive	21.1 µM (active)	9.44 µM (active)	23.7 µM (active)	11.9 µM (active)	–	–
